We go through ten molecules from PubChem BioAssay (EPA / NIEHS).

Read-out in assay [1]: E-selectin (Homo sapiens) (UniProt P16581)
As to the kind of experiment: BSK_SAg_Eselectin: BioMAP Diversity Plus: SAg Assay for Eselectin Biomarker Activity (AID 2283091). To be noted: primary human HUVEC with PBMC; actives raise or lower the signal. Summed up: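 E-selectin ELISA readout at 24 h post-dosing in human umbilical vein endothelial cell/PBMC co-culture; gain or loss of signal fitted relative to DMSO baseline.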

Read-out in assay [2]: Monokine induced gamma interferon (MIG), CXCL9 (gene 4283)
As to the kind of experiment: BSK_SAg_MIG: BioMAP Diversity Plus: SAg Assay for Monokine induced gamma interferon (MIG) Biomarker Activity (AID 2283092). To be noted: primary human HUVEC with PBMC; actives raise or lower the signal. The procedure, abridged:
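Measures CXCL9 protein by ELISA in a human vascular primary-cell co-culture (umbilical vein endothelium with PBMC) 24 h after chemical addition. Activity is scored up or down from the DMSO control.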

The nature of assay [3]: BSK_SAg_PBMCCytotoxicity: PBMC Cytotoxicity Assessment in the BioMAP Diversity Plus: SAg Assay (AID 2283093).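 Also: PBMC viability measured as Alamar Blue reduction fluorescence at 546/580 nm; fitted both ways against DMSO so a hit may be loss or gain of signal.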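 As to AC50: PBMC superantigen activated with SEB plus TSST-1 one hour after compound addition.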 To be noted: primary human HUVEC with PBMC. Summed up: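 Alamar Blue reduction (6 h, ex/em 546/580 nm) read after 90 h culture of PBMC pre-dosed 1 h then stimulated with SEB plus TSST-1, 20 ng/mL each. Gain or loss of signal fitted relative to DMSO.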
Read-out in assay [4]: Interleukin-8 (IL8), CXCL8 (gene 3576)
The assay can be described thus: BSK_SAg_IL8: BioMAP Diversity Plus: SAg Assay for Interleukin-8 (IL8) Biomarker Activity (AID 2283094). To be noted: primary human HUVEC with PBMC; actives raise or lower the signal. The procedure, abridged: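 Chemicals were dosed onto a human endothelial–PBMC co-culture, and IL-8 was quantified by ELISA after 24 h. Both increases and decreases were fitted relative to DMSO.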

Assay [5] can be described thus: BSK_SAg_Proliferation: Cell Proliferation Assessment in the BioMAP Diversity Plus: SAg Assay (AID 2283095).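 Also: relative cell number as total protein by SRB absorbance in sub-confluent culture.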 To be noted: primary human HUVEC with PBMC. Summed up: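 Absorbance of sulforhodamine B at 560 nm reports total protein in a human vascular endothelial/PBMC co-culture after 96 h chemical exposure. Gain or loss of signal is fitted in both directions against DMSO.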

Assay [6] in a line: BSK_SAg_SRB: Viability Assessment in the BioMAP Diversity Plus: SAg Assay (AID 2283096).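 Also: cells read one day after compound addition; hits may be either gain or loss of signal compared with DMSO.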 To be noted: primary human HUVEC with PBMC. Summed up:
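SRB absorbance at 560 nm served as the viability read-out. Cells (HUVEC plus peripheral blood mononuclear cells) were TCA-fixed and stained 24 h post-dosing; activity fitted in both directions against DMSO controls.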

The target of assay [7] is human CYP19A1, CYP19A1 (gene 1588) (UniProt P11511). The assay can be described thus: NVS_ADME_hCYP19A1: NovaScreen (NVS) CYP450-related Enzyme Activity (ADME) Assay for human CYP19A1 (AID 2283098; active = hit-call score of the fitted dose curve at least 0.9, where 1 is the maximum). Summed up:
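Primary testing was in duplicate at a single 10 uM concentration, with actives followed up in concentration-response series. Fluorescence read-out of recombinant enzyme activity at 0.5 h, cell-free. Acetonitrile was the negative-control baseline.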

In assay [8] the target is human CYP2A6, CYP2A6 (gene 1548) (UniProt P11509). As to the kind of experiment: NVS_ADME_hCYP2A6: NovaScreen (NVS) CYP450-related Enzyme Activity (ADME) Assay for human CYP2A6 (AID 2283099; active = hit-call score of the fitted dose curve at least 0.9, where 1 is the maximum). Summed up:
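Insect-cell-expressed human CYP2A6 enzyme activity measured by fluorescence intensity 0.5 hour post-dosing. Compounds screened at 10 uM in duplicate, then hits tested singly in concentration series (max 20 uM); acetonitrile baseline.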

In assay [9] the target is human CYP2B6, CYP2B6 (gene 1555) (UniProt P20813). The assay can be described thus: NVS_ADME_hCYP2B6: NovaScreen (NVS) CYP450-related Enzyme Activity (ADME) Assay for human CYP2B6 (AID 2283101; active = hit-call score of the fitted dose curve at least 0.9, where 1 is the maximum). Summed up:
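Recombinant protein, specific fluorescent substrate, read at 1 h post-dosing. Primary: single 10 uM, duplicate; follow-up: concentration series. Activity = signal loss vs acetonitrile baseline, with positive and negative controls on every plate.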

The target in assay [10] is human CYP1A2, CYP1A2 (gene 1544) (UniProt P05177). The assay can be described thus: NVS_ADME_hCYP1A2: NovaScreen (NVS) CYP450-related Enzyme Activity (ADME) Assay for human CYP1A2 (AID 2283102; active = hit-call score of the fitted dose curve at least 0.9, where 1 is the maximum). Summed up:
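Fluorescence-intensity enzyme activity read-out, taken 0.5 h post-dosing, using insect-cell-derived recombinant CYP1A2 and specific fluorescent substrate. Acetonitrile served as negative control/baseline. Single-concentration duplicate screen at 10 uM, then concentration-response follow-up.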

The target of assay [11] is human CYP2C8, CYP2C8 (gene 1558) (UniProt P10632). The assay can be described thus: NVS_ADME_hCYP2C8: NovaScreen (NVS) CYP450-related Enzyme Activity (ADME) Assay for human CYP2C8 (AID 2283104). Summed up:
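Fluorescence readout of substrate turnover by recombinant CYP2C8 after 0.5 h, baseline acetonitrile. Single-concentration duplicate screen at 10 uM preceded singleton concentration series (max 20 uM) for compounds passing the inhibition threshold.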

Assay [12] has as its target human CYP2C9, CYP2C9 (gene 1559) (UniProt P11712). As to the kind of experiment: NVS_ADME_hCYP2C9: NovaScreen (NVS) CYP450-related Enzyme Activity (ADME) Assay for human CYP2C9 (AID 2283108; active = hit-call score of the fitted dose curve at least 0.9, where 1 is the maximum). Summed up:
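Fluorescence readout of CYP2C9 activity (SF9-expressed human enzyme) at 0.75 h. The primary screen used 10 uM in duplicate, with concentration-response follow-up for actives; acetonitrile was the negative control.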

In assay [13] the target is Cytochrome P450 3A4 (Homo sapiens) (UniProt P08684). The assay can be described thus: NVS_ADME_hCYP3A4: NovaScreen (NVS) CYP450-related Enzyme Activity (ADME) Assay for human CYP3A4 (AID 2283110; active = hit-call score of the fitted dose curve at least 0.9, where 1 is the maximum). The procedure, abridged: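 Compounds screened in duplicate at 10 uM, with follow-up concentration-response for actives, against insect-cell-expressed recombinant enzyme. Activity read by fluorescence 0.33 h after dosing; loss of signal versus acetonitrile control indicates inhibition.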

Assay [14] addresses Cytochrome P450 2C19 (Homo sapiens) (UniProt P33261). As to the kind of experiment: NVS_ADME_hCYP2C19: NovaScreen (NVS) CYP450-related Enzyme Activity (ADME) Assay for human CYP2C19 (AID 2283113; active = hit-call score of the fitted dose curve at least 0.9, where 1 is the maximum;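 as to AC50: potency for inhibition seen as loss of fluorescent signal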). The procedure, abridged:
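Recombinant insect-cell-expressed enzyme, fluorescent substrate, 1 h after chemical addition, fluorescence intensity. Baseline = acetonitrile vehicle; activity scored as signal loss. Primary HTS single concentration 10 uM, duplicate; actives retested in concentration series.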

The target in assay [15] is rat CYP2A2, Cyp2a2 (gene 24895) (UniProt P15149). The assay can be described thus: NVS_ADME_rCYP2A2: NovaScreen (NVS) CYP450-related Enzyme Activity (ADME) Assay for rat CYP2A2 (AID 2283116; active = hit-call score of the fitted dose curve at least 0.9, where 1 is the maximum). Summed up:
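Compounds first tested in duplicate at 10 uM, then in singleton concentration series up to 20 uM when over threshold. Activity of the recombinant enzyme read by fluorescence at 0.2 h, normalised to acetonitrile vehicle.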

Another assay has as its system rat CYP2B1, gene 24300. The assay can be described thus: NVS_ADME_rCYP2B1: NovaScreen (NVS) CYP450-related Enzyme Activity (ADME) Assay for rat CYP2B1 (AID 2283117; active = hit-call score of the fitted dose curve at least 0.9, where 1 is the maximum). The procedure, abridged:
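Cell-free fluorescence enzyme assay, recombinant rat CYP2B1, 0.75 h after dosing. Single-concentration duplicates at 10 uM preceded concentration series (max 20 uM) for actives; acetonitrile as negative-control baseline.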

Inconclusive results are not listed. Active and inactive are the calls of the source. The calls were made as follows, unless noted: active = hit-call score of the fitted dose curve at least 0.9, where 1 is the maximum; inactive = score below 0.9.

Chain of E-selectin (Homo sapiens) (P16581 whole entry, looked up): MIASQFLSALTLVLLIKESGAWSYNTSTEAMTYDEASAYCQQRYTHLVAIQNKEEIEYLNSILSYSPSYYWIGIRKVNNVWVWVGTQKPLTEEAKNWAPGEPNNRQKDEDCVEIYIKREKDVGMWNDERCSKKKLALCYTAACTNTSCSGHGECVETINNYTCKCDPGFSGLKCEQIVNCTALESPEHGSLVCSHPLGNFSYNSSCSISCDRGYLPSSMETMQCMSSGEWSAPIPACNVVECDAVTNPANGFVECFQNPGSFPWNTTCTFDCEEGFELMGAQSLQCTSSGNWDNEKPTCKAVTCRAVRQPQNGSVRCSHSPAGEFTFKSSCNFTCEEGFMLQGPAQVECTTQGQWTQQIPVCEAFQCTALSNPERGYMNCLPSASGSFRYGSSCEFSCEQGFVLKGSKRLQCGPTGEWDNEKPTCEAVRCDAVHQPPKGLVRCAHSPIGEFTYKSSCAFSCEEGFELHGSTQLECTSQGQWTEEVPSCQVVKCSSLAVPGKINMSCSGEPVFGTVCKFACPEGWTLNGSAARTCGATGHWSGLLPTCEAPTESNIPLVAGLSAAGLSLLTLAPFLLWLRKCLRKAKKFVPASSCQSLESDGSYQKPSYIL
Chain of human CYP19A1, CYP19A1 (gene 1588) (P11511 whole entry, looked up): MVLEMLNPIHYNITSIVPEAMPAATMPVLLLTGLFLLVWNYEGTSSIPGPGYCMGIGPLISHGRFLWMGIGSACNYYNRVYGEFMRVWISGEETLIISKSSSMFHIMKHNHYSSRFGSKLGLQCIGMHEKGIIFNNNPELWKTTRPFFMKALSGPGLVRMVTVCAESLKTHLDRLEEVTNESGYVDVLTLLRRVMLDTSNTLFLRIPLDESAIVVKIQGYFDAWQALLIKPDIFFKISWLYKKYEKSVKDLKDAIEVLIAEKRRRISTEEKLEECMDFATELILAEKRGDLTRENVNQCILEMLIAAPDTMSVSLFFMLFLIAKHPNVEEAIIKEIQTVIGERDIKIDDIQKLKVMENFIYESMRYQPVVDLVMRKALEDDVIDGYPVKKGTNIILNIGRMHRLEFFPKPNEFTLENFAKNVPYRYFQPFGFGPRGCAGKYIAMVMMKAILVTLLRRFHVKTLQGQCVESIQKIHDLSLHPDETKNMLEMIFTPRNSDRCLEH
Chain of rat CYP2A2, Cyp2a2 (gene 24895) (P15149 whole entry, looked up): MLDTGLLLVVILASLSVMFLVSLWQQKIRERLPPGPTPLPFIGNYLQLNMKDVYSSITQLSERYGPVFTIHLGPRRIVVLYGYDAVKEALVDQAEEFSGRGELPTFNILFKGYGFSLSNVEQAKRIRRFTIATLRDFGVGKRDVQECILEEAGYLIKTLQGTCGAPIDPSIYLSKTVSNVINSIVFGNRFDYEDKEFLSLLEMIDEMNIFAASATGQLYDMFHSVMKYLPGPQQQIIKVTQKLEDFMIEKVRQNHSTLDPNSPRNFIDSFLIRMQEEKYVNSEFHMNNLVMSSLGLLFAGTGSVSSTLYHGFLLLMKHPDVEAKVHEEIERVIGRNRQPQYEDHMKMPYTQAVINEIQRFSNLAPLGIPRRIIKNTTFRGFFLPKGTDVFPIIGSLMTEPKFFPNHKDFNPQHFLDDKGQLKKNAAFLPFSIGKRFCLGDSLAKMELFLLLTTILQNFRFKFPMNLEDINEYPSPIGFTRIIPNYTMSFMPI
Chain of human CYP2C8, CYP2C8 (gene 1558) (P10632 whole entry, looked up): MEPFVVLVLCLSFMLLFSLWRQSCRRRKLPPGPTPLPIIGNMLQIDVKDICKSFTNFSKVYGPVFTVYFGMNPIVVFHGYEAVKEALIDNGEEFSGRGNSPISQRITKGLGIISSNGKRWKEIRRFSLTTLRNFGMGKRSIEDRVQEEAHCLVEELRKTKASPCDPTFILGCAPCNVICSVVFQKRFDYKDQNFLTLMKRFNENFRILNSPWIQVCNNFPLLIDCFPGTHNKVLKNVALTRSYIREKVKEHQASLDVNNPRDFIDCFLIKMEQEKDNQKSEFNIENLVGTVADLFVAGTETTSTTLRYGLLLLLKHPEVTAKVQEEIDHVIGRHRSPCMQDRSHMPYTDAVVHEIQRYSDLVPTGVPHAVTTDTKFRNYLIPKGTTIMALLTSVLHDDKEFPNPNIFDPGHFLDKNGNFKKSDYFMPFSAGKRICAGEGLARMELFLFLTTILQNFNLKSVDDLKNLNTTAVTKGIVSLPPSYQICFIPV
Chain of human CYP1A2, CYP1A2 (gene 1544) (P05177 whole entry, looked up): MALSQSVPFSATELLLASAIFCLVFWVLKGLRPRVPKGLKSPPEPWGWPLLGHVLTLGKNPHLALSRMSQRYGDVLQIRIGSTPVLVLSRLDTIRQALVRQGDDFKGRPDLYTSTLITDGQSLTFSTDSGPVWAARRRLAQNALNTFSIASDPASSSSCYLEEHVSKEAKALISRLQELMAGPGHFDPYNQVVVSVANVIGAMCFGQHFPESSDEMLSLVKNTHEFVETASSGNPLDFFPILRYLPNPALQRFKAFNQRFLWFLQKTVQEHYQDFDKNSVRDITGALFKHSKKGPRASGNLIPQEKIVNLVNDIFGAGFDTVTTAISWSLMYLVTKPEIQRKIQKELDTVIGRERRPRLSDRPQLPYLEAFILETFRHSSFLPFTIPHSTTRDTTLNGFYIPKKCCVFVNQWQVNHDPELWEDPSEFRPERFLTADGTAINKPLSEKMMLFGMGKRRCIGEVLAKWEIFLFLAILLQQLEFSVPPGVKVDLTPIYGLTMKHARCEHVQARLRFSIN
Chain of human CYP2B6, CYP2B6 (gene 1555) (P20813 whole entry, looked up): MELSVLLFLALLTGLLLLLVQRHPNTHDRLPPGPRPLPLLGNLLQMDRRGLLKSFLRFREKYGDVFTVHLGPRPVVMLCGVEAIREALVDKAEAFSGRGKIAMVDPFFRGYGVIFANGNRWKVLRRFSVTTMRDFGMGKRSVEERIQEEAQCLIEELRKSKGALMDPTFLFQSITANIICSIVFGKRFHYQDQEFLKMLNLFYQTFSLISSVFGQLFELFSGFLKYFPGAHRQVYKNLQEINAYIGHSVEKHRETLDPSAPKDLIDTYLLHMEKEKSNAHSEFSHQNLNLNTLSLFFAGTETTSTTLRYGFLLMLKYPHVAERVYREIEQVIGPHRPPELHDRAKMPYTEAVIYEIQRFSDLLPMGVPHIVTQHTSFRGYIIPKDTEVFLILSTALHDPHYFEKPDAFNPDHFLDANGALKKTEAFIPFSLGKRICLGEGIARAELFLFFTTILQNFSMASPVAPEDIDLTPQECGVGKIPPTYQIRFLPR
Chain of human CYP2A6, CYP2A6 (gene 1548) (P11509 whole entry, looked up): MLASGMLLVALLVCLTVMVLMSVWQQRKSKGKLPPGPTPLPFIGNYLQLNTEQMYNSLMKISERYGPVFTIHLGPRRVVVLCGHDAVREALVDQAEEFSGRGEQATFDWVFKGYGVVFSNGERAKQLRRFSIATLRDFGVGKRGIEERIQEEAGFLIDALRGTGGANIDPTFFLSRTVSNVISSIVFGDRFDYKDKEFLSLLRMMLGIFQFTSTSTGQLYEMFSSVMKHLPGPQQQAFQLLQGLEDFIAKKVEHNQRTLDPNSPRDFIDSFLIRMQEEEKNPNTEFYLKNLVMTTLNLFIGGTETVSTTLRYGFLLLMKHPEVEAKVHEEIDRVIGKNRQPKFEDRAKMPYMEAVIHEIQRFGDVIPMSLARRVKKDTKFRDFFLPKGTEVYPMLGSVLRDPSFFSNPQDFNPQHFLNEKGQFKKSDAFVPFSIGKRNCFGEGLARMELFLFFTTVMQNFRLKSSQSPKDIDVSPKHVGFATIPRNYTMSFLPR
Chain of human CYP2C9, CYP2C9 (gene 1559) (P11712 whole entry, looked up): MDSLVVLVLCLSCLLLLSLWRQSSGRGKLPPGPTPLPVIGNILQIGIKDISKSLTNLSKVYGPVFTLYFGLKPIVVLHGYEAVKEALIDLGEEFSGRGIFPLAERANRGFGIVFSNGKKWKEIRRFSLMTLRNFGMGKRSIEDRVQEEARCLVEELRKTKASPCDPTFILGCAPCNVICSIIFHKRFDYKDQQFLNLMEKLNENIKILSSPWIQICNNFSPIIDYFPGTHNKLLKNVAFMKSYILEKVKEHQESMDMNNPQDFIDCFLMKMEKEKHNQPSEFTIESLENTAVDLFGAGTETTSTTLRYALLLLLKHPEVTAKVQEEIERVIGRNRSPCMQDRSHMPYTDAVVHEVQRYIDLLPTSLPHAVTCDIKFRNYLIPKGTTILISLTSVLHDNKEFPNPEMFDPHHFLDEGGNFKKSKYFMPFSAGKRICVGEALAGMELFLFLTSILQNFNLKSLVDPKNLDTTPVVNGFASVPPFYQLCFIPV
Chain of Cytochrome P450 3A4 (Homo sapiens) (P08684 whole entry, looked up): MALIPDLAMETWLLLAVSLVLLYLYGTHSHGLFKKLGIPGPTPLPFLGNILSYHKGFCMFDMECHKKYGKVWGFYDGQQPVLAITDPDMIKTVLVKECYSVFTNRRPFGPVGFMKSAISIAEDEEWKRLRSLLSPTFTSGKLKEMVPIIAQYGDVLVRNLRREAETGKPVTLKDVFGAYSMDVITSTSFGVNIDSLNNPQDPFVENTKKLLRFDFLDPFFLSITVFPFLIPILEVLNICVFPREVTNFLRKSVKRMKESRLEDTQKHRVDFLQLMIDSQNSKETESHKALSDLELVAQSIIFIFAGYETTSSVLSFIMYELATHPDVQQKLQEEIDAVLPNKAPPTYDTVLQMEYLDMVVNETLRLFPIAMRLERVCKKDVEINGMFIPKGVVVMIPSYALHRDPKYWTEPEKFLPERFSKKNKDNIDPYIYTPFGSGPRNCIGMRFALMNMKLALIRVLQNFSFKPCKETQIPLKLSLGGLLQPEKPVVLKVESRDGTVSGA

For `Cc1ccn2nc(S(=O)(=O)Nc3c(F)cccc3F)nc2n1`, the outcome in assay [1], in assay [2], in assay [3], in assay [4], in assay [5] and in assay [6] was inactive.
On to `CCOC(=O)CC(SP(=O)(OC)OC)C(=O)OCC` (centres undefined), for which the result in [1], in assay [2], in assay [3], in [4], in assay [5] and in assay [6] was inactive. Further, the outcome in [7], in [8], in [10], in assay [11], in assay [13] and in assay [15] was inactive. For the same molecule, the molecule was classed as inactive in the assay on rat CYP2B1, gene 24300. Besides, the figures for the concentration at half-maximal activity (AC50) in [9], in assay [12] and in assay [14] were 2.49 µM (active), 1.98 µM (active) and 9.39 µM (active), respectively.
Take `CCOC(=O)COc1cc(-c2nn(C)c(OC(F)F)c2Cl)c(F)cc1Cl`: the result in [1], in assay [2], in assay [3], in assay [4], in assay [5] and in assay [6] was inactive.
On to `O=C(O)c1cc(Oc2ccc(C(F)(F)F)cc2Cl)ccc1[N+](=O)[O-]`, for which the outcome in assay [1], in [2], in assay [3], in [4], in assay [5] and in [6] was inactive.
On to `CCCCOC(=O)c1ccccc1C(=O)O`, for which the outcome in assay [1], in assay [2], in assay [3], in assay [4], in assay [5] and in assay [6] was inactive. In addition, the outcome is “inactive” in assay [7]; “inactive” in assay [10]; “inactive” in [11]; “inactive” in assay [14]; “inactive” in the assay with rat CYP2B1, gene 24300. For the same molecule, the half-maximal activity concentration (AC50) in assay [15] was 2.6 µM (active).
For `S=C1NCCN1`, the outcome in [1], in assay [2], in [3], in [4], in assay [5] and in [6] was inactive. Further, the result in assay [7], in [12] and in assay [14] was inactive. The AC50 in assay [8] was 3.94 µM (active).
Turning to `CC[C@H](C)[C@H]1O[C@]2(C=C[C@@H]1C)C[C@@H]1C[C@@H](C/C=C(\C)[C@@H](O[C@H]3C[C@H](OC)[C@@H](O[C@H]4C[C@H](OC)[C@@H](NC)[C@H](C)O4)[C@H](C)O3)[C@@H](C)/C=C/C=C3\CO[C@@H]4[C@H](O)C(C)=C[C@@H](C(=O)O1)[C@]34O)O2`, the AC50 is 4.95 µM (active) in assay [1]; 8.62 µM (active) in assay [2]; 2.6 µM (active) in assay [3]; 2.16 µM (active) in [4]; 1.69 µM (active) in assay [5]; 5.06 µM (active) in assay [6]. Moreover, the AC50 in assay [9] was 8.42 µM (active); in assay [14] it was 10 µM (active); in assay [15] it was 1.65 µM (active). In [7], the molecule was called inactive.
As for `COP(=O)(OC)C(O)C(Cl)(Cl)Cl` (centres undefined), the values for the AC50 in assay [1] and in [5] were 32.5 µM (active) and 8.98 µM (active), respectively. Further, the outcome in assay [2], in [3], in [4] and in assay [6] was inactive.
For the molecule `CCOP(=S)(Oc1cnc(C(C)(C)C)nc1)OC(C)C` (centres undefined), the AC50 in [1] was 31.4 µM (active); in [2], 33.3 µM (active); in assay [3], 36.7 µM (active); in [4], 30.3 µM (active); in [5] it was 36.6 µM (active); in assay [6], 34.3 µM (active).
With `CC(Oc1cccc(Cl)c1)C(=O)O` (centres undefined), the result in assay [1], in assay [2], in [3], in assay [4], in assay [5] and in assay [6] was inactive.
